Source: PubChem BioAssay
The source made the active and inactive calls.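 How the source made its calls, unless noted: active means inhibition of the reporter signal at or above 50%; inactive means inhibition below 50%.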

Columns and labels:
[1] = inhibitors of TNFa-induced NFkB p65 translocation, primary screen, imaging, HUVEC, MLSMR starter and 10KST1 sets (AID 438;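 active means inhibition above 20% together with a positive visual image hit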;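 further: compound added about 3h40 before a 20 min TNFalpha stimulation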;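 on inhibition: signal is the nuclear over cytoplasmic p65 intensity ratio per well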); details: HUVEC TNFa-induced p65 nuclear translocation; cell count: measured here: nuclei count (cytotoxicity indicator), at 2.08 µM; inhibition: at 2 µM, stronger effect = higher value, 0% TNFa-plus-vehicle, 100% no-TNFa wells
[2] = inhibitors of mutant huntingtin aggregation, primary screen, imaging, exon1htt(103Q)mCFP cells, high-content imaging (AID 483;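 active means visual image review flags a hit and inhibition of aggregation exceeds 20%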;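 further: compound exposure lasted 3 days before fixation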;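 on nuclei count: percent of the per-plate median nuclei count of sample wells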); details: exon1htt(103Q)mCFP cell line, aggregate imaging, at 2 µM; inhibition of aggregation: stronger effect = higher value; nuclei count: measured here: cell count, toxicity
[3] = inhibitors of E-selectin induction by TNFa, primary screen, imaging, HUVEC, immunofluorescence, MLSMR starter and 10KST1 sets (AID 487;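 active means visually confirmed hit in the image check and inhibition above 20%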;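 on inhibition: signal is fraction of cell area covered by stained E-selectin grains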;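 on nuclei count: 100% = median nuclei count of all wells on the same plate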); details: HUVEC TNFalpha-induced E-selectin immunofluorescence imaging, at 2 µM; inhibition: stronger effect = higher value; nuclei count: measured here: cell number, toxicity
[4] = molecular target: Voltage-gated potassium channel subunit beta-2 (Rattus norvegicus) (UniProt P62483); test: KvBeta enzyme negative modulators, primary screen, biochemical, NADPH fluorescence (AID 622;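 active means fluorescence slope higher than the sample average by over 3 SD, cut at about -0.22 in these data, passing the limit was not always enough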;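 further: slope of raw intensity against log time taken from 70 to 1610 s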); details: recombinant KvBeta, 4-cyanobenzaldehyde reduction, at 10 µM, stronger effect = higher value
[5] = molecular target: Voltage-gated potassium channel subunit beta-2 (Rattus norvegicus) (UniProt P62483); test: KvBeta positive modulators, primary screen, biochemical, NADPH fluorescence (AID 623;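 active means NADPH fluorescence slope more negative than the mean of all samples by about 3 SD, 99.7% confidence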;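 further: fluorescence intensity change per second fitted from 20 to 320 s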); details: Recombinant KvBeta, NADPH fluorescence decrease slope, 10 min; at 10 µM; stronger effect = lower value
[6] = molecular target: Alpha-2C adrenergic receptor (Homo sapiens) (UniProt P18825); test: modulators of alpha2C/GIRK thallium flux, primary screen, cell-based, HEK293 alpha2C/GIRK1/2 (AID 624;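 active means fluorescence slope after compound addition differing from the mean of all screened samples at 99.7% confidence, in either direction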;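 further: slope of fluorescence ratio to pre-addition baseline per second over 15 to 24 s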); details: thallium flux BTC fluorescence, at 10 µM, actives lie on both sides
[7] = inhibitors of Sendai virus-induced IRF3 signaling, primary screen, TLR/RLR signaling modifier project, cell-based, Sendai virus stimulus, luciferase, 10K MLSCN set (AID 602276;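 active means inhibition at or above 50% at 10 µM; inactive means inhibition below 50%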;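 further: firefly luciferase from ISG56 promoter only with Renilla not read in this screen; 0% = Sendai virus plus DMSO and 100% = medium plus DMSO without virus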); details: HEK293 RL24 IRF3 luciferase reporter, at 10 µM, stronger effect = higher value
[8] = inhibitors of poly I:C-induced TLR3 signaling, primary screen, cell-based, poly I:C stimulus, luciferase, 10K MLSCN set (AID 602277); details: HEK293-TLR3 RL24 IRF3 luciferase reporter, at 10 µM, stronger effect = higher value

Alpha-2C adrenergic receptor (Homo sapiens), sequence (P18825 whole entry, looked up): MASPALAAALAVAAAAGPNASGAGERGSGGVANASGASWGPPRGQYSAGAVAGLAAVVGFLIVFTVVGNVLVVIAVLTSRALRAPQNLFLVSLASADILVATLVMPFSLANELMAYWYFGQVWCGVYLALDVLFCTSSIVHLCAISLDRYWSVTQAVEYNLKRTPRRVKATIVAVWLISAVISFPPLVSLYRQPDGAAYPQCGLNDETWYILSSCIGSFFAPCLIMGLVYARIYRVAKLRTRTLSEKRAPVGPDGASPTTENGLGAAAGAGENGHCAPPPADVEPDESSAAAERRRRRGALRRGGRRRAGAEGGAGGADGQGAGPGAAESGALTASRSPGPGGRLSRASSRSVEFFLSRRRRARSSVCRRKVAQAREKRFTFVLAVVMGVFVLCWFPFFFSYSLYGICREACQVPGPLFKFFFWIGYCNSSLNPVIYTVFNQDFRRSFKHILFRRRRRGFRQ
Voltage-gated potassium channel subunit beta-2 (Rattus norvegicus), sequence (P62483 whole entry, looked up): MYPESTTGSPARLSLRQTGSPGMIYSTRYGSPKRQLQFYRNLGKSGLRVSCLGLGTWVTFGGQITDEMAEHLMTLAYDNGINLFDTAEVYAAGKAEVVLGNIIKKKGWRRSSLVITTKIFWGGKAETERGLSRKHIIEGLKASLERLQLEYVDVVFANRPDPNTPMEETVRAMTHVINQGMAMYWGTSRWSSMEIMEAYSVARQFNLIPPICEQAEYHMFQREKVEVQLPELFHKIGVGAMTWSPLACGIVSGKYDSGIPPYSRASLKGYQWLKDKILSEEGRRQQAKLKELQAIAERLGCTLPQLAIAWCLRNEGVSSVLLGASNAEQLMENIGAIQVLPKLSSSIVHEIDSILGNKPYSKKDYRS

Structure (SMILES)	cell count [1]	inhibition [1]	inhibition of aggregation [2]	nuclei count [2]	inhibition [3]	nuclei count [3]	fluorescence slope [4]	NADPH fluorescence slope [5]	slope [6]	inhibition [7]	inhibition [8]
CCOC(=O)C1=C(C)N=c2s/c(=C\c3cccn3C)c(=O)n2C1c1cccc(OC)c1OC (stereo not drawn)	342	4.5% (inactive)	0.2% (inactive)	98.8%	-38% (inactive)	102%	-0.419 (inactive)	-8.6e-05 (inactive)	0.0038 (inactive)	15.4% (inactive)	25.1% (inactive)
Cc1cc(C)c2c(n1)nn1c(N3CCOCC3)cc(C)nc21	503	-6.3% (inactive)	5.7% (inactive)	81.9%	-56.5% (inactive)	123%	-0.0426 (active)	-2.7e-06 (inactive)	0.00599 (inactive)	2.18% (inactive)	3.21% (inactive)
Cc1ccc(-c2cc(C(F)(F)F)n3nc(C(=O)N4CCCC4)cc3n2)cc1	336	5.5% (inactive)	13.3% (inactive)	107%	-148% (inactive)	127%	-0.512 (inactive)	-1.4e-05 (inactive)	0.00691 (inactive)	-0.996% (inactive)	-25.5% (inactive)
Cc1cc2cc(CCNC(=O)CC(C)C)c(=O)[nH]c2cc1C	633	-5.8% (inactive)	15.1% (inactive)	83.5%	-40% (inactive)	107%	-0.595 (inactive)	-2.7e-05 (inactive)	0.00623 (inactive)	-11.5% (inactive)	-9.56% (inactive)
CC(=O)NC(Cc1ccc(C)cc1)C(=O)NC1CCN(C(=O)c2cnccn2)CC1 (stereo not drawn)	740	-1% (inactive)	22.2% (inactive)	130%	-42% (inactive)	117%	-0.421 (inactive)	-1.5e-05 (inactive)	0.00511 (inactive)	13.8% (inactive)	9.87% (inactive)
CCOC(=O)Cn1nnnc1C(C(C)C)N(Cc1cc2c(C)cc(C)cc2[nH]c1=O)C1CCCC1 (stereo not drawn)	666	-13.4% (inactive)	-17.6% (inactive)	97.7%	39.1% (inactive)	106%	-0.498 (inactive)	1.1e-05 (inactive)	0.0076 (inactive)	-15.9% (inactive)	10.4% (inactive)
COc1ccc2c(CC(=O)Nc3ccc(OC)c(NS(=O)(=O)c4ccc(F)cc4)c3)coc2c1	403	-1.4% (inactive)	2.9% (inactive)	116%	-29.3% (inactive)	100%	-0.275 (inactive)	-8.3e-06 (inactive)	0.00715 (inactive)	9% (inactive)	18.5% (inactive)
Cc1cccc(-n2ncc3c(NCCCn4ccnc4)ncnc32)c1	604	1.3% (inactive)	30.9% (inactive)	99.7%	-29.8% (inactive)	119%	-0.45 (inactive)	-4.7e-05 (inactive)	0.00546 (inactive)	-63.1% (inactive)	-121% (inactive)
Cc1nn(-c2ccccc2)c2sc(C(=O)N3CCOCC3)cc12	536	-4.4% (inactive)	-1.9% (inactive)	115%	-11.9% (inactive)	118%	-0.398 (inactive)	1.4e-05 (inactive)	0.00676 (inactive)	-21.4% (inactive)	-21.6% (inactive)
Cc1c(Cl)cnc(NC(=O)COC(=O)C(NC(=O)c2ccco2)C(C)C)c1Cl (stereo not drawn)	362	7.4% (inactive)	-2.1% (inactive)	80.5%	-17.2% (inactive)	112%	-0.584 (inactive)	-3.9e-05 (inactive)	0.00552 (inactive)	6.87% (inactive)	5.64% (inactive)
O=C(CN1CCCN(S(=O)(=O)c2ccc(F)cc2)CC1)Nc1ccccc1Br	220	-1.3% (inactive)	2% (inactive)	108%	-17.3% (inactive)	118%	-0.504 (inactive)	2.2e-05 (inactive)	0.00558 (inactive)	3.65% (inactive)	9.12% (inactive)
O=C(NCCCN1CCCC1=O)c1ccc2c(c1)NC(=O)C(N1CCOCC1)S2 (stereo not drawn)	431	7.4% (inactive)	-20.6% (inactive)	114%	-21.8% (inactive)	116%	-0.615 (inactive)	-3.9e-05 (inactive)	0.00374 (inactive)	6.23% (inactive)	15% (inactive)
C#CCNc1c(C)c(C)nc2ncnn12	306	-9.4% (inactive)	32.2% (inactive)	86.1%	-44.2% (inactive)	89.3%	-0.592 (inactive)	-3.6e-05 (inactive)	0.00371 (inactive)	14.5% (inactive)	9.86% (inactive)
Cc1cc2cc(CN(CC3CCCO3)C(=O)c3cnccn3)c(=O)[nH]c2cc1C (stereo not drawn)	330	5.3% (inactive)	-0.3% (inactive)	107%	-22.4% (inactive)	125%	-0.592 (inactive)	-5.9e-05 (inactive)	0.00376 (inactive)	-3.76% (inactive)	-3.05% (inactive)
COc1ccc2c(c1OC)C(=O)N(c1ccc3c(c1)CCC3)C2=O	683	-13.1% (inactive)	-0.9% (inactive)	103%	-10.6% (inactive)	107%	-0.499 (inactive)	3.4e-05 (inactive)	0.00573 (inactive)	8.67% (inactive)	-9.24% (inactive)
C=CCSc1n[nH]c(-c2ccc(OC)cc2)n1	244	17.3% (inactive)	-8.3% (inactive)	89.5%	-73.2% (inactive)	103%	-0.417 (inactive)	-9.3e-05 (inactive)	0.00611 (inactive)	-90.7% (inactive)	-168% (inactive)
COc1cc(C(=O)Nc2cccc(-c3nncn3C)c2)cc(OC)c1OC	416	7.6% (inactive)	22.2% (inactive)	76.5%	-52.3% (inactive)	102%	-0.303 (inactive)	-2.8e-05 (inactive)	0.00614 (inactive)	14.3% (inactive)	14.5% (inactive)
c1ccc2c(c1)CNc1ccccc1C2	526	-11.2% (inactive)	30.2% (inactive)	83.2%	-30% (inactive)	86.7%	-0.517 (inactive)	2.1e-06 (inactive)	0.00468 (inactive)	7.99% (inactive)	10.2% (inactive)
CCOc1ccc(C(=O)CN2CCN(S(=O)(=O)c3ccc(OC)cc3)CC2)cc1	599	-2.9% (inactive)	-3.6% (inactive)	106%	-29.2% (inactive)	92.2%	-0.391 (inactive)	-4.7e-05 (inactive)	0.00338 (inactive)	-2.61% (inactive)	21.2% (inactive)
COc1ccc(-c2noc(CCN3C(=O)c4ccccc4C3=O)n2)cc1OC	555	7.6% (inactive)	-3.7% (inactive)	108%	28.6% (inactive)	104%	-0.497 (inactive)	-2.8e-05 (inactive)	0.00665 (inactive)	-0.74% (inactive)	26.4% (inactive)
Cc1ccccc1-c1nc(CN2CCC(C(=O)NC3CCN(Cc4ccccc4)CC3)CC2)c(C)o1	612	3.7% (inactive)	-89.7% (inactive)	107%	13% (inactive)	108%	-0.561 (inactive)	-3e-05 (inactive)	0.0054 (inactive)	-19.2% (inactive)	78% (active)
O=C(Nc1nc(-c2cccs2)cs1)c1cccc(S(=O)(=O)N2CCCCC2)c1	503	0% (inactive)	-5.4% (inactive)	110%	-108% (inactive)	124%	-0.479 (inactive)	-2.5e-05 (inactive)	0.00684 (inactive)	6.17% (inactive)	-7.26% (inactive)
CC1=Nn2c(nnc2-c2ccc(F)cc2)SC1	340	-2.4% (inactive)	4% (inactive)	107%	-66% (inactive)	95.6%	-0.33 (inactive)	-4.3e-05 (inactive)	0.00575 (inactive)	-12.4% (inactive)	-3.16% (inactive)
CCn1cc(C(=O)N=c2sc3ccccc3n2C)c(=O)c2ccc(C)nc21	450	3.7% (inactive)	-5.2% (inactive)	107%	-27.5% (inactive)	97.3%	-0.361 (inactive)	-6.4e-05 (inactive)	0.00595 (inactive)	6.49% (inactive)	23% (inactive)
COC(=O)CCSCc1cn2cc(Cl)ccc2n1	373	2.8% (inactive)	-26.9% (inactive)	103%	-85.2% (inactive)	112%	-0.509 (inactive)	-1.7e-05 (inactive)	0.00629 (inactive)	18.6% (inactive)	56.9% (active)
CCCOc1ccc(S(=O)(=O)NCCCN2CCOCC2)c2ccccc12	402	5.8% (inactive)	-33.7% (inactive)	106%	-43.1% (inactive)	118%	-0.418 (inactive)	-4.8e-05 (inactive)	0.00402 (inactive)	16% (inactive)	13.7% (inactive)
O=C(CCN1C(=O)C2C3C=CC(C3)C2C1=O)NCCc1ccccc1Cl (stereo not drawn)	408	10.7% (inactive)	-1.6% (inactive)	103%	-111% (inactive)	99.4%	-0.498 (inactive)	-2.1e-05 (inactive)	0.00634 (inactive)	-11.5% (inactive)	-13.2% (inactive)
CC(NS(=O)(=O)c1ccccc1)C(c1cccs1)N1CCN(C)CC1 (stereo not drawn)	445	-6.7% (inactive)	-18.1% (inactive)	111%	-262% (inactive)	137%	-0.321 (inactive)	-9.7e-06 (inactive)	0.00347 (inactive)	20.5% (inactive)	36.2% (inactive)
